The term cell viability denotes the share of living cells, or the viability signal relative to a control.

The record followed here is the supplement of paper PMC10941209.

This assay relates to HFF. Description: cell viability relative to DMSO control; higher = less cytotoxic. To be noted: 1 µM; 72 h. As to the method: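 Single-dose cytotoxicity screen of the MMV Pandemic Response Box at 1 uM on human foreskin fibroblasts (HFF), 72 h at 37 C. Viability measured by MTT (OD 550 nm) and normalised to the DMSO control (% survival).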
On to `Cc1oncc1C(=O)Nc1ccc(C(F)(F)F)cc1`, for which the cell viability turned out to be 65.7%.
Turning to `Cc1nc(-c2ccc(C3N(C)c4ccc(F)cc4C(=O)N3c3ccccc3)s2)cs1` (stereo not given), the cell viability worked out at 65.2%.
The result for `NCc1ccc(S(N)(=O)=O)cc1` reads 61.5%.
Compound `C/C(=N\NC(=O)C1CC1c1ccccc1)c1ccc(NC(=O)c2ccco2)cc1` (stereo not given) had a cell viability of 60%.
The result for `O=C(Cc1ccccc1F)Nc1nc2ccccc2[nH]1` reads 69.7%; that for `CCC[C@H](NC(=O)[C@@H]1[C@H]2CCC[C@H]2CN1C(=O)[C@@H](NC(=O)[C@@H](NC(=O)c1cnccn1)C1CCCCC1)C(C)(C)C)C(=O)C(=O)NC1CC1`, 61.8%.
The result for `CCOc1noc2cc(OCCC3CCN(c4ccc(C)nn4)CC3)ccc12` reads 53%; that for `O=C(O)CCNC(=O)c1ccccc1`, 66.9%; that for `NC1C2CC3CC(C2)CC1C3` (stereo not given), 66.1%.
Compound `CC(Cc1ccccc1)C(=O)Nc1ccc(Cl)cc1C(=O)O` (stereo not given) came in with a cell viability of 65%.
On to `O=C(O)c1ccccc1Sc1ncnc2sc3c(c12)CCC3`, for which the cell viability stood at 67.7%.
With `NC(=O)c1[nH]c2ccc(S(N)(=O)=O)cc2c1-c1ccccc1`, the cell viability was 75.8%.
The same measure for `COc1ccc2nc(-c3ccccc3)cc(O)c2c1`: 75%.
The result for `O=C(NCc1cccc2ccccc12)c1cccs1` reads 66%; that for `CNC(=O)C1O[C@@H](n2cnc3c(NCc4cccc(I)c4)nc(Cl)nc32)[C@H](O)[C@@H]1O` (stereo not given in full), 61.2%.
The same measure for `O=C(Nc1ccc(F)cc1)c1nn(-c2ccccc2)c(=O)cc1Cl`: 71%; for `COc1cc(Cc2cnc(N)nc2N)cc(OC)c1OC`: 64.8%; for `CCCCN1C[C@H](O)[C@@H](O)[C@H](O)[C@H]1CO`: 63.2%.
As to `N=c1n(CCN2CCCCC2)c2ccccc2n1CC(O)COc1ccc(Cl)cc1Cl` (stereo not given), the cell viability was 81.4%.
The result for `NC(=O)[C@@H]1CC[C@@H]2CN1C(=O)N2OS(=O)(=O)O` reads 69.1%.
On to `CO[C@@]1(NC(=O)Cc2cccs2)C(=O)N2C(C(=O)O)=C(COC(N)=O)CS[C@@H]21`, for which the cell viability was found to be 63.7%.
The result for `Nc1nc2c(ncn2COC(CO)CO)c(=O)[nH]1` reads 68.6%; that for `Cc1cc(NS(=O)(=O)c2ccc(-c3ccc(F)cc3F)cc2)no1`, 69.4%.
The result for `Nc1cccc(-c2nc(N)nc(NC3Cc4ccccc4C3)n2)c1` reads 68.2%.
On to `O=C(N[C@H](Cc1cccc2ccccc12)C(=O)NCCc1c[nH]cn1)C1Cc2ccccc2C1`, for which the cell viability was found to be 62.3%.
Compound `C[C@H](NC(CC(=O)c1ccccc1C(F)(F)F)C(=O)O)c1ccccc1` (stereo not given in full) gave a cell viability of 63.6%.
The result for `N#Cc1cc([N+](=O)[O-])ccc1Oc1ccccc1Cl` reads 72.5%; that for `Cc1c(N)cccc1Cn1ccc(OCCc2cccs2)cc1=O`, 60.5%.
With `CC[C@@H](CO)NCCN[C@@H](CC)CO`, the cell viability came to 76.1%.
The result for `COc1ccc(COc2cc3oc(=O)c4cc(C(C)O)ccc4c3cc2OC)cc1` (stereo not given) reads 57.3%.
As to `Oc1ccc2[nH]c(-c3ccccc3)nc2c1`, the cell viability was found to be 69.2%.
The same measure for `CCC(CC)[C@H](NC(C)=O)[C@@H]1[C@H](O)[C@@H](C(=O)O)C[C@H]1NC(=N)N`: 73.5%.
Compound `COc1ccc(OCc2ccc(COc3c(Cl)cccc3Cl)cc2)c(Cl)c1` had a cell viability of 60.4%.
In turn, `CN(C)CC(=O)Nc1ccc2[nH]c(=O)c3ccccc3c2c1` registered a cell viability of 59.3%.
The result for `COc1c(NC(=O)[C@H]2CC[C@@H](COc3ccc([N+](=O)[O-])cc3)CC2)c(F)cc2c(=O)c(C(=O)O)cn(C3CC3)c12` reads 62.8%; that for `Oc1cc(-c2cccc3ccccc23)[nH]n1`, 66.8%; that for `COc1cc(C(C(=O)NC2CCCCC2)N(C(=O)Cc2c[nH]c3ccccc23)c2ccc(C(C)C)cc2)cc(OC)c1OC` (stereo not given), 66.3%.
With `O=C(Nc1nnc(-c2ccc(Cl)cc2)o1)c1ccc(F)cc1`, the cell viability turned out to be 65.9%.
`CCOC(=O)/C=C/[C@H](C[C@@H]1CCNC1=O)NC(=O)[C@@H](CC(=O)[C@@H](NC(=O)c1cc(C)on1)C(C)C)Cc1ccc(F)cc1` registered a cell viability of 73.2%.
The same measure for `CC(C)C(=O)N[C@H]1[C@H]([C@H](O)[C@H](O)CO)OC(C(=O)O)=C[C@@H]1N=[N+]=[N-]`: 56.6%.
